# Measurements reported in PubChem BioAssay AID590 (National Center for Advancing Translational Sciences (NCATS), 2007).
# Values joined by “and” are separate entries in the source; they are usually repeats but may differ in a detail not shown here. Identical values can stand only once. About 6,500 (11%) of roughly 59,000 compounds were called active. Another 15% or so got no clear call; they are omitted. No stated cut-off is given here; in the data, active means max dye-equivalent concentration above about 10 nM; inconclusive means mostly about 1.1 nM to 9.6 nM; inactive means weaker than that. This excerpt belongs to a sample that is enriched for actives.
# Experiment: qHTS Assay for Spectroscopic Profiling in A350 Spectral Region
# Details: Compound autofluorescence, 340/450 nm, Alexa 350 dye-equivalents; stronger effect = higher value
row,Structure (SMILES),max dye-equivalent concentration
1,Cn1c(=O)c2c(nc(OCc3cccnc3)n2Cc2ccccc2)n(C)c1=O,inactive
2,O=S1(=O)CC(NCc2ccccc2)C(Nc2ccc(Cl)cc2)C1 (centres undefined),inactive
3,O=C(Nc1c[nH]c(=O)[nH]c1=O)Oc1ccccc1,inactive
4,CC[C@]1(O)C[C@@H]2CN(CCc3c([nH]c4ccccc34)[C@@](C(=O)OC)(c3cc4c(cc3OC)N(C)[C@H]3[C@@](O)(C(=O)OC)[C@H](OC(C)=O)[C@]5(CC)C=CCN6CC[C@]43[C@@H]65)C2)C1,5.4e-08 M (active)
5,COCCNc1ncnc2ccc(-c3ccccc3CN(C)C)cc12,inactive
6,COc1ccc(CCNS(=O)(=O)c2ccc(C(=O)NCc3ccco3)cc2)cc1OC,inactive
7,CN(Cc1ccccc1)Cc1ccccc1F,inactive
8,Cc1ccc2c(c1)sc1ncc(NC(=O)c3ccccc3)c(=O)n12,6.5e-08 M (active)
9,COc1ccccc1CNC(=O)C1CCN(S(C)(=O)=O)CC1,inactive
10,Cc1nonc1OCCn1nnnc1N,inactive
11,CC(=O)Nc1ccc(-c2nn3c(C)nnc3s2)cc1C,inactive
12,COc1ccc2c(c1OC)C(=O)N(c1ncn[nH]1)C2,inactive
13,CC(C)C(=O)N1c2ccccc2NC2=C(C(=O)CCC2)C1c1ccc(N(C)C)cc1 (centres undefined),inactive
14,Cc1c(-c2nn(C)c(=O)c3ccccc23)oc2ccc(F)cc2c1=O,inactive
15,COCCNc1ccnc(-c2cccc(NS(C)(=O)=O)c2)n1,inactive
16,CCSc1nc2c(c(=O)[nH]1)C(c1cccnc1)C(C(=O)OC(C)C)=C(C)N2 (centres undefined),1.2e-08 M (active)
17,CC(=O)C1=C(O)C(=O)N(c2ccc(S(N)(=O)=O)cc2)C1c1ccccc1F (centres undefined),2.3e-08 M (active)
18,CCOC(=O)c1c(C)[nH]c(C(=O)COc2ccc3c(c2)OCO3)c1C,inactive
19,O=C(CC1N=C2c3ccccc3N=C(SCc3ccccc3Cl)N2C1=O)NCc1ccco1 (centres undefined),1.7e-08 M (active)
20,COc1ccc(-n2ncc3c(N4CCCc5ccccc54)ncnc32)cc1,2.5e-08 M (active)
21,C/C(Cl)=C\Cn1c(Nc2cccc(C)c2)nc2c1c(=O)n(C)c(=O)n2C,inactive
22,O=C(Nc1ccon1)c1cccc(Cl)c1,inactive

row,Structure (SMILES),max dye-equivalent concentration
1,CC(C(=O)N1CCOCC1)N1c2cccc3cccc(c23)S1(=O)=O (centres undefined),8e-08 M (active)
2,O=S(=O)(NCc1ccccc1Cl)c1cnc[nH]1,inactive
3,COc1ccc(N2C(=O)CCC(C(=O)N(C)C3CCCCC3)C2c2ccc(OC)c(OC)c2)cc1 (centres undefined),inactive
4,NC(=O)CSC1=Nc2ccccc2C2=NC(CCC(=O)NCc3ccc(F)cc3)C(=O)N12 (centres undefined),4.2e-07 M (active)
5,Cc1ccc2c(CSc3nncs3)cc(=O)oc2c1,inactive
6,Cc1cc(C)nc(NC(=O)C(C)N2C(=O)c3ccccc3C2=O)n1 (centres undefined),inactive
7,CCOC(=O)c1c(C(C#N)C#N)cc(C)nc1C,inactive
8,c1ccc(-c2[nH]ncc2-c2nc3ccccc3[nH]2)cc1,inactive
9,CC1CN(C2CCN(C(=O)COc3ccccc3)CC2)CC(C)O1 (centres undefined),inactive
10,CN(c1nc2ccccc2n2c(-c3ccco3)nnc12)S(=O)(=O)c1ccccc1,3.9e-08 M (active)
11,CSc1cccc(NC(=O)C2CCCN2S(=O)(=O)c2ccc3c(c2)CCC(=O)N3)c1 (centres undefined),inactive
12,COc1ccccc1CN1CC2(CCN(S(=O)(=O)c3ccccc3)CC2)C1,inactive
13,C=CCn1c(SCc2nnc(-c3ccccc3)o2)nnc1C(O)c1ccccc1 (centres undefined),inactive
14,Cc1cc(C(=O)CC#N)c(C)n1CC(F)(F)F,inactive
15,CCCCC(=O)Nc1cc(C)c2c(=O)oc3ccccc3c2n1,inactive
16,O=S(=O)(c1cccs1)N1CCc2ccccc2C1,inactive
17,Cn1c(CNc2nc(-c3ccccc3)cs2)nnc1SCC(=O)c1ccccc1,inactive
18,CC(C)OCCCNC(=O)CNC(=O)c1cccs1,inactive
19,CC(=O)N1CCN(C(=O)c2cccc(S(=O)(=O)Nc3ccc(C)cc3)c2)CC1,inactive
20,Cc1ccc(-c2csc3nnc(SCC(=O)NCc4ccco4)n23)cc1,inactive
21,O=C(Nc1ccncc1)c1c(F)cccc1F,inactive
22,Cc1cc(-n2nc(C)cc2C)n2ncc(-c3ccccc3)c2n1,inactive

row,Structure (SMILES),max dye-equivalent concentration
1,COc1ccc(Cl)cc1S(=O)(=O)Nc1cccc(C(=O)O)c1,inactive
2,Cc1cc(C)c2nc3c(c([C@H](O)[C@@H]4CCCCN4)c2c1)CC/C3=C/c1ccc(Cl)cc1,inactive
3,CCN(CC)C(=O)CSc1nnc(-c2cccc(OC)c2)o1,inactive
4,Cc1ccc(C)n1C(Cc1ccccc1)C(=O)O (centres undefined),1.3e-08 M (active)
5,Cc1ccc(SCCN2C(=O)NC(C)(C)C2=O)cc1,inactive
6,COc1ccccc1Nc1ncc(C(C)=O)c(C)n1,inactive
7,COc1c(C)c2c(c(O)c1C/C=C(\C)CCC(=O)O)C(=O)OC2,6e-08 M (active) and 1.6e-08 M (active)
8,Cc1cccc(-n2ncc3c(N4CCc5ccccc54)ncnc32)c1,1.5e-08 M (active)
9,COc1ccccc1-c1nc(NCc2cccs2)c2ccccc2n1,inactive
10,O=c1c2cc3c(=O)n(CC4CCCO4)c(=O)c3cc2c(=O)n1CC1CCCO1 (centres undefined),inactive
11,CCN1CCc2c(C#N)c(NCc3ccccc3)nc(NCCO)c2C1,5e-07 M (active)
12,O=C(COc1ccc(F)cc1)N(CC1=CCS(=O)(=O)C1)c1ccccc1,inactive
13,CSCCC(NC(=O)C1CCC(C)CC1)C(=O)NCc1ccco1 (centres undefined),inactive
14,COc1ccc(CNc2ncnc3ccc(-c4cccnc4)cc23)c(OC)c1,inactive
15,Cc1ccc(CN2C(=O)CCC2C(=O)NCCCN2CCCCC2C)cc1 (centres undefined),inactive
16,COC(=O)c1ccccc1NC(=O)Cn1nc(C(F)(F)F)c2c1CCC2,inactive
17,C=CCN(c1ccc(C(N)=O)cc1)S(C)(=O)=O,inactive
18,c1ccc2sc(SCCSc3nc4ccccc4s3)nc2c1,inactive
19,Cc1cc(N2CCN(Cc3ccc4c(c3)OCO4)CC2)n2ncnc2n1,inactive
20,COc1ccccc1N1CCN(C(=O)Cn2nnc(-c3cccs3)n2)CC1,inactive
